Common to all, as to test: DAPPL (digital affinity profiling via proximity ligation, sequencing); 10 mM Tris-HCl pH 7.5, 50 mM NaCl, 1 mM DTT, 4% glycerol, room temperature, 30 min; GST-TFs on glutathione beads, 16-mer random dsDNA library, 0.1% formaldehyde crosslink after washing; high values mean tight binding
Conditions in all cases: protein: recombinant; tags: N-terminal GST; dsDNA, one strand shown

The target in experiment [1] is T1, ERF (Homo sapiens, UniProt P50548 1-548).
T1 sequence: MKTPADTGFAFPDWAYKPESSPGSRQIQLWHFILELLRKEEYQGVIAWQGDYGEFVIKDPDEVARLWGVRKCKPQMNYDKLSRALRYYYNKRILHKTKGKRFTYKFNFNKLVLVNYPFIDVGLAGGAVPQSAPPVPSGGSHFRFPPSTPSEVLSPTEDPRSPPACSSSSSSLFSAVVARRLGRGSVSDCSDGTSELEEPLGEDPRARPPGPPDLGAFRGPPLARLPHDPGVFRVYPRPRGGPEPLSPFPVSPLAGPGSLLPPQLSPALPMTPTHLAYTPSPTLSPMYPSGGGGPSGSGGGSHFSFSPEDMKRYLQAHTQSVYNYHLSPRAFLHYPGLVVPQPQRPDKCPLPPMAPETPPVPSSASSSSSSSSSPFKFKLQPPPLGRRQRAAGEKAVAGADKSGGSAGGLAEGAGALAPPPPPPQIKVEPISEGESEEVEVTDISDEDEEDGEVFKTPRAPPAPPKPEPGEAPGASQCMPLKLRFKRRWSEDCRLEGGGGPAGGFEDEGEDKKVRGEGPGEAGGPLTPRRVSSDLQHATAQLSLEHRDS
In a few lines:
(§1)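 Sequencing on an Illumina NextSeq500 followed washing, crosslinking with 0.1% formaldehyde, proximity ligation (BsaI/T4 ligase, 1 h, 37 °C) and PCR amplification of pools that had been incubated for 30 min at room temperature with 200 nmole of a random double-stranded 16-mer DNA library in Tris/NaCl/DTT/glycerol buffer. Each pool held DNA-barcoded human transcription factors, expressed in yeast as GST fusions and captured on glutathione beads, plus a tag-only sample. Binding signal is a hexamer's read frequency for a factor divided by its frequency in the tag-only sample.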

For experiment [2], the target named is T2, ETV3L (Homo sapiens, UniProt Q6ZN32 1-361).
T2 sequence: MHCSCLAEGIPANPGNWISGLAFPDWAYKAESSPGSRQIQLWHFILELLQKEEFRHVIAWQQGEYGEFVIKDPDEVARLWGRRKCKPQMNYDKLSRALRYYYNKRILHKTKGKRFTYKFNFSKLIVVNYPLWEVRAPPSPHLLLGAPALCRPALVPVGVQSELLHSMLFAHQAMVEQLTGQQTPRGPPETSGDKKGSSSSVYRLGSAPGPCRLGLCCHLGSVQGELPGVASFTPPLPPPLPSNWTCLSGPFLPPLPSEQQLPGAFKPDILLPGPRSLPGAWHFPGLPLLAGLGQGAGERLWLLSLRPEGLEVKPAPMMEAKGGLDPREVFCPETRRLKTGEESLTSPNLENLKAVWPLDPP
In a few lines: as §1

Experiment [3] addresses T3, ETS2 (Homo sapiens, UniProt P15036 1-469).
T3 sequence: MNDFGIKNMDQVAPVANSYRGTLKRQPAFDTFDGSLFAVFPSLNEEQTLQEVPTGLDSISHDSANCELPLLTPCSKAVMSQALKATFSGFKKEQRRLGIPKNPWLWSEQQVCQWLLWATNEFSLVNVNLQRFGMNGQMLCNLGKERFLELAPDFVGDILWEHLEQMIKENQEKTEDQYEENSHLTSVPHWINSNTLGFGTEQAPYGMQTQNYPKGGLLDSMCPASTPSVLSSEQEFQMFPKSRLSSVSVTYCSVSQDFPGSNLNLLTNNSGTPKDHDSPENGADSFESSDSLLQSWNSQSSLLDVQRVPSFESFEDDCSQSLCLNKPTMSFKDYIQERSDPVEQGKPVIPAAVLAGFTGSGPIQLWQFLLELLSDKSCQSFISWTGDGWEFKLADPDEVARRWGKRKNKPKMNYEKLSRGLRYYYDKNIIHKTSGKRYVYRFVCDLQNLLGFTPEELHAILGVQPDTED
In a few lines: as §1

Experiment [4] has as its target T4, SPDEF (Homo sapiens, UniProt O95238 1-335).
T4 sequence: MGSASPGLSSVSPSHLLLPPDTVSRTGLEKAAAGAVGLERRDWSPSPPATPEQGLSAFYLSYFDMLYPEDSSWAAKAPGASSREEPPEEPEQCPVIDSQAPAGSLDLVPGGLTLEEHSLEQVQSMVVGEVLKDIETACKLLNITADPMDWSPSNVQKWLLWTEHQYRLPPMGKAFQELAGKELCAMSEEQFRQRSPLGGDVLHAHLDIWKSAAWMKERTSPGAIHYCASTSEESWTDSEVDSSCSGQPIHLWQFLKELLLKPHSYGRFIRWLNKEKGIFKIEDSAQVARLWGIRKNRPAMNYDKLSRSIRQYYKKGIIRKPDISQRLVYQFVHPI
In a few lines:
as §1

The target in experiment [5] is T5, ETV7 (Homo sapiens, UniProt Q9Y603 1-341).
T5 sequence: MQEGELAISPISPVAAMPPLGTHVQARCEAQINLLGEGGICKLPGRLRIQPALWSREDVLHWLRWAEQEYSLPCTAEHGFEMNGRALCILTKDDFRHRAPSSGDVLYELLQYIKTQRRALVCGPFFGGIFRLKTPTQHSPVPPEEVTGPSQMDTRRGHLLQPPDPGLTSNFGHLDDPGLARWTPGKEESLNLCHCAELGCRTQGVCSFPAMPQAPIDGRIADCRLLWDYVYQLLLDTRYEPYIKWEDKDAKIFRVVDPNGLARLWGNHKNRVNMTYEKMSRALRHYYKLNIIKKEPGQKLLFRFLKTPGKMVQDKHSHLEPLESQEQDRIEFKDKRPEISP
In outline:
as §1

In experiment [6] the target is T6, ELF5 (Homo sapiens, UniProt Q9UKW6-2 1-255).
T6 sequence: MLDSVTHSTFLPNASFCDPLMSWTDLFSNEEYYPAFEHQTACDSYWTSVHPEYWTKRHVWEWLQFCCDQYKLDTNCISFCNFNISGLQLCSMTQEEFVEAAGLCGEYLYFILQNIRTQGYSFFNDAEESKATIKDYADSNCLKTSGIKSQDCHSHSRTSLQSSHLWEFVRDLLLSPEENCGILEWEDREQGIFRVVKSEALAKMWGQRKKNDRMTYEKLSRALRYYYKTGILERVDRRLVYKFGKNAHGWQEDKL
In a few lines:
as §1

The target in experiment [7] is T7, ETV3 (Homo sapiens, UniProt P41162-2 1-143).
T7 sequence: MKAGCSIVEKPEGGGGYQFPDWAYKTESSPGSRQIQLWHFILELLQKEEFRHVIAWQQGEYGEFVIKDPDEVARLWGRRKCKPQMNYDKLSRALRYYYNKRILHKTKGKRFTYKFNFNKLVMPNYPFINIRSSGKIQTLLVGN
In outline:
as §1

For experiment [8], the target named is ETV6 (Homo sapiens, UniProt P41212 1-452). In outline:
as §1

Chain of ETV6 (P41212 whole entry): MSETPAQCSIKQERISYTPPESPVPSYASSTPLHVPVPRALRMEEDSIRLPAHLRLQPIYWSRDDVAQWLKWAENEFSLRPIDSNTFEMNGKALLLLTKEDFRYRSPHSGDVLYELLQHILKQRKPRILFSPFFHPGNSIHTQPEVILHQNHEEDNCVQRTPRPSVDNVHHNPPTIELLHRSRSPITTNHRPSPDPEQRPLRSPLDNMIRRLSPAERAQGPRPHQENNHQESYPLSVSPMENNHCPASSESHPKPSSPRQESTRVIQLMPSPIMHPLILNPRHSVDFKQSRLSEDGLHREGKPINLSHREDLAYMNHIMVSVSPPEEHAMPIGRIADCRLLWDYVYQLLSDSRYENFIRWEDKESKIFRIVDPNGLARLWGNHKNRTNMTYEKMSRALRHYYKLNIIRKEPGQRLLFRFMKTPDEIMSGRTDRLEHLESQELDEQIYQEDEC

For ATATGA, the binding signal in experiment [1] is 1.13 fold enrichment (6-mer frequency, TF over GST control); in experiment [2] it was 1.14 fold enrichment (6-mer frequency, TF over GST control); in experiment [3] it was 1.09 fold enrichment (6-mer frequency, TF over GST control); in experiment [4], 1.05 fold enrichment (6-mer frequency, TF over GST control); in experiment [5], 1.12 fold enrichment (6-mer frequency, TF over GST control); in experiment [6], 1.1 fold enrichment (6-mer frequency, TF over GST control). Besides, the binding signal is 1.08 fold enrichment (6-mer frequency, TF over GST control) in experiment [7] and 1.06 fold enrichment (6-mer frequency, TF over GST control) in experiment [8].
Take CCACTC: the binding signal is 1.13 fold enrichment (6-mer frequency, TF over GST control) in experiment [1]; 1.28 fold enrichment (6-mer frequency, TF over GST control) in experiment [2]; 1.21 fold enrichment (6-mer frequency, TF over GST control) in experiment [3]; 1.26 fold enrichment (6-mer frequency, TF over GST control) in experiment [4]; 1.21 fold enrichment (6-mer frequency, TF over GST control) in experiment [5]; 1.19 fold enrichment (6-mer frequency, TF over GST control) in experiment [6]. Moreover, the binding signal was 1.14 fold enrichment (6-mer frequency, TF over GST control) in experiment [7] and 1.13 fold enrichment (6-mer frequency, TF over GST control) in experiment [8].
On to TAAGCT, for which the binding signal was 1.39 fold enrichment (6-mer frequency, TF over GST control) in experiment [1]; 1.25 fold enrichment (6-mer frequency, TF over GST control) in experiment [2]; 1.13 fold enrichment (6-mer frequency, TF over GST control) in experiment [3]; 1.11 fold enrichment (6-mer frequency, TF over GST control) in experiment [4]; 1.3 fold enrichment (6-mer frequency, TF over GST control) in experiment [5]; 1.04 fold enrichment (6-mer frequency, TF over GST control) in experiment [6]. Further, the binding signal is 1.2 fold enrichment (6-mer frequency, TF over GST control) in experiment [7] and 1.15 fold enrichment (6-mer frequency, TF over GST control) in experiment [8].
For CCATCC, the binding signal in experiment [1] is 1.12 fold enrichment (6-mer frequency, TF over GST control); in experiment [2], 1.31 fold enrichment (6-mer frequency, TF over GST control); in experiment [3], 1.23 fold enrichment (6-mer frequency, TF over GST control); in experiment [4], 1.56 fold enrichment (6-mer frequency, TF over GST control); in experiment [5], 1.24 fold enrichment (6-mer frequency, TF over GST control); in experiment [6], 1.3 fold enrichment (6-mer frequency, TF over GST control). Further, the binding signal was 1.27 fold enrichment (6-mer frequency, TF over GST control) in experiment [7] and 1.2 fold enrichment (6-mer frequency, TF over GST control) in experiment [8].
TGCTTA: the binding signal in experiment [1] is 1.1 fold enrichment (6-mer frequency, TF over GST control); in experiment [2], 1.09 fold enrichment (6-mer frequency, TF over GST control); in experiment [3], 1.1 fold enrichment (6-mer frequency, TF over GST control); in experiment [4] it was 1.18 fold enrichment (6-mer frequency, TF over GST control); in experiment [5] it was 1.12 fold enrichment (6-mer frequency, TF over GST control); in experiment [6], 1.03 fold enrichment (6-mer frequency, TF over GST control). Besides, the binding signal is 1.18 fold enrichment (6-mer frequency, TF over GST control) in experiment [7] and 1.1 fold enrichment (6-mer frequency, TF over GST control) in experiment [8].
CACTGT: the binding signal was 1.16 fold enrichment (6-mer frequency, TF over GST control) in experiment [1]; 1.09 fold enrichment (6-mer frequency, TF over GST control) in experiment [2]; 1.13 fold enrichment (6-mer frequency, TF over GST control) in experiment [3]; 1.11 fold enrichment (6-mer frequency, TF over GST control) in experiment [4]; 1.13 fold enrichment (6-mer frequency, TF over GST control) in experiment [5]; 1.12 fold enrichment (6-mer frequency, TF over GST control) in experiment [6]. Also, the binding signal in experiment [7] is 1.12 fold enrichment (6-mer frequency, TF over GST control); in experiment [8] it was 1.05 fold enrichment (6-mer frequency, TF over GST control).
TTTCTG: the binding signal in experiment [1] was 1.44 fold enrichment (6-mer frequency, TF over GST control); in experiment [2] it was 1.29 fold enrichment (6-mer frequency, TF over GST control); in experiment [3], 1.37 fold enrichment (6-mer frequency, TF over GST control); in experiment [4], 1.46 fold enrichment (6-mer frequency, TF over GST control); in experiment [5] it was 1.39 fold enrichment (6-mer frequency, TF over GST control); in experiment [6], 1.42 fold enrichment (6-mer frequency, TF over GST control). For the same sequence, the binding signal in experiment [7] was 1.3 fold enrichment (6-mer frequency, TF over GST control); in experiment [8], 1.46 fold enrichment (6-mer frequency, TF over GST control).
On to CCTGCC, for which the binding signal in experiment [1] was 1.3 fold enrichment (6-mer frequency, TF over GST control); in experiment [2] it was 1.24 fold enrichment (6-mer frequency, TF over GST control); in experiment [3] it was 1.23 fold enrichment (6-mer frequency, TF over GST control); in experiment [4] it was 1.31 fold enrichment (6-mer frequency, TF over GST control); in experiment [5] it was 1.33 fold enrichment (6-mer frequency, TF over GST control); in experiment [6] it was 1.35 fold enrichment (6-mer frequency, TF over GST control). For the same sequence, the binding signal was 1.28 fold enrichment (6-mer frequency, TF over GST control) in experiment [7] and 1.36 fold enrichment (6-mer frequency, TF over GST control) in experiment [8].

Source of the values: PMC7862700, “An all-to-all approach to the identification of sequence-specific readers for epigenetic DNA modifications on cytosine”.
